From PubChem BioAssay (NCATS)
Records with an inconclusive call do not appear. Active and inactive are the calls of the source. The call rests on the fitted dose curve; in most records, active means well fitted curve in the direction sought with a large enough effect; inconclusive means small, poorly fitted or top-dose-only effect, or another doubt; inactive means no such curve, though single readings can be large; an effect the other way counts as inactive or inconclusive.

What was measured:
CRL-7250 = normal cell line; assay: Cytotoxic Profiling of Annotated Libraries Using Quantitative High-Throughput Screening (AID 1296008); settings: Five cell lines viability, CellTiter-Glo ATP luminescence, 48-72 h; max response: stronger effect = lower value; further: nearly all actives have a fitted effect of over 60% in size; on max response: on the % scale 0 is the no-effect control and ±100 the full control effect
In short: (§1)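 Cytotoxicity was measured as CellTiter-Glo ATP luminescence, read after 10 min at room temperature. Compound treatment of the cells lasted 48 or 72 hr at 37 degrees Celsius in a qHTS format.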

HaCat [1] = assay: as above; settings: Five cell lines viability, CellTiter-Glo ATP luminescence, 48-72 h; max response: stronger effect = lower value
In short: as §1

KB-3-1 = assay: as above; settings: Five cell lines viability, CellTiter-Glo ATP luminescence, 48-72 h; max response: stronger effect = lower value
In short: as §1

NIH3T3 = assay: as above; settings: Five cell lines viability, CellTiter-Glo ATP luminescence, 48-72 h; max response: stronger effect = lower value
In short: as §1

HACAT [2] = assay: qHTS assay to identify novel small-molecules to repurpose for Merkel cell carcinoma treatment (AID 1296009); settings: MCC and control cell lines, CellTiter-Glo viability, 72 h; at 44.8 µM (top of the series) unless noted; further: nearly all actives have a fitted effect of over 60% in size
In short: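 After compound transfer in DMSO, plates were kept 72 hr at 37 degree celsius. Luminescent ATP signal from CellTiter-Glo served as viability measure, normalized against DMSO and no-cell controls.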

C33A = assay: Primary qHTS to identify gynecologic anti-cancer compounds using libraries of approved drugs and bioactive compounds (AID 1345084); settings: Gynecologic cancer cell panel viability, ATPlite luminescence, 48 h; series mostly up to 57.5 µM; further: on the % scale 0 is the no-effect control and ±100 the full control effect; nearly all actives have a fitted effect of over 55% in size
In short: (§2)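 Cells, 1,000 per well, were allowed to settle for 16 h at 37 C before compound addition. Five concentrations were tested for 48 h, and viability was read by ATPlite luminescence after 15 min at room temperature.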

CASKI = assay: as above; settings: Gynecologic cancer cell panel viability, ATPlite luminescence, 48 h; series mostly up to 57.5 µM
In short: as §2

Es-2 = assay: as above; settings: Gynecologic cancer cell panel viability, ATPlite luminescence, 48 h; series mostly up to 57.5 µM
In short: as §2

HeLa = assay: as above; settings: Gynecologic cancer cell panel viability, ATPlite luminescence, 48 h; series mostly up to 57.5 µM
In short: as §2

Hek293T = assay: as above; settings: Gynecologic cancer cell panel viability, ATPlite luminescence, 48 h, control line for the selectivity index; series mostly up to 57.5 µM
In short: as §2

JEG-3 = assay: as above; settings: Gynecologic cancer cell panel viability, ATPlite luminescence, 48 h; series mostly up to 57.5 µM
In short: as §2

OV90 = assay: as above; settings: Gynecologic cancer cell panel viability, ATPlite luminescence, 48 h; series mostly up to 57.5 µM
In short: as §2

PA-1 = assay: as above; settings: Gynecologic cancer cell panel viability, ATPlite luminescence, 48 h; series mostly up to 57.5 µM
In short: as §2

CAOV3 = assay: as above; settings: Gynecologic cancer cell panel viability, ATPlite luminescence, 48 h; series mostly up to 57.5 µM
In short: as §2

CC(=O)C=C=C1C(C)(C)CC(O)CC1(C)O[C@@H]1O[C@H](CO[C@H]2OC[C@](O)(CO)[C@H]2O)[C@@H](O)[C@H](O)[C@H]1O (some centres not stated)
inactive: max response (CRL-7250) -2.66% | outcome (HaCat [1]) | outcome (KB-3-1) | max response (NIH3T3) 1.53% | outcome (HACAT [2]) inactive [at 17.4 µM] | Potency (C33A) | Potency (CASKI) | Potency (Es-2) | Potency (HeLa) | Potency (Hek293T) | Potency (JEG-3) | Potency (OV90) | Potency (PA-1)

Fc1ccc(CN2CCC(Nc3ccc(C(F)(F)F)nn3)CC2)cc1F
inactive: max response (CRL-7250) -3.28% | outcome (HaCat [1]) | max response (KB-3-1) -12.1% | max response (NIH3T3) -5.8% | outcome (HACAT [2]) | Potency (C33A) | Potency (CAOV3) | Potency (Es-2) | Potency (HeLa) | Potency (Hek293T) | Potency (JEG-3) | Potency (OV90) | Potency (PA-1)

C=C1C(=O)O[C@@H]2[C@H]1CC[C@H](C)[C@]1(CCC(=O)O1)C2(C)O (some centres not stated)
inactive: max response (CRL-7250) -3% | outcome (HaCat [1]) | outcome (KB-3-1) | max response (NIH3T3) -19.6% | outcome (HACAT [2]) | Potency (C33A) | Potency (CAOV3) | Potency (CASKI) | Potency (Es-2) | Potency (HeLa) | Potency (JEG-3) | Potency (OV90) | Potency (PA-1)

COc1ccc2c(NC(=O)Nc3cccc(C(F)(F)F)n3)ccnc2c1
inactive: max response (CRL-7250) -17.8% | outcome (HaCat [1]) | outcome (KB-3-1) | max response (NIH3T3) -6.75% | outcome (HACAT [2]) | Potency (C33A) | Potency (CAOV3) | Potency (CASKI) | Potency (Es-2) | Potency (HeLa) | Potency (Hek293T) | Potency (OV90)

Cc1cc(C)c(-n2cc(C)c3c(Cl)nc(C)nc32)c(C)c1
inactive: max response (CRL-7250) -11.1% | outcome (HaCat [1]) | max response (KB-3-1) -3.82% | max response (NIH3T3) -6% | outcome (HACAT [2]) | Potency (C33A) | Potency (CASKI) | Potency (Es-2) | Potency (HeLa) | Potency (Hek293T) | Potency (JEG-3) | Potency (OV90) | Potency (PA-1)

CN1CCC(c2cn(C)c3ccc(OS(=O)(=O)c4c(F)cccc4F)cc23)CC1
inactive: outcome (CRL-7250) | outcome (HaCat [1]) | max response (KB-3-1) -7.12% | max response (NIH3T3) 3.31% | outcome (HACAT [2]) | Potency (C33A) | Potency (CAOV3) | Potency (CASKI) | Potency (Es-2) | Potency (HeLa) | Potency (Hek293T) | Potency (JEG-3) | Potency (PA-1)

Cc1ccc(OC[C@H](O)[C@H](C)NC(C)C)c2c1CCC2
inactive: max response (CRL-7250) -3.77% | outcome (HaCat [1]) | max response (KB-3-1) 5.3% | max response (NIH3T3) 0.0465% | outcome (HACAT [2]) | Potency (CAOV3) | Potency (CASKI) | Potency (Es-2) | Potency (HeLa) | Potency (Hek293T) | Potency (JEG-3) | Potency (OV90) | Potency (PA-1)

C=C1C(=O)OC2CC(C)C(CCC(C)O)=CCC12 (configuration not stated)
inactive: max response (CRL-7250) -9.97% | outcome (HaCat [1]) | outcome (KB-3-1) | max response (NIH3T3) -1.15% | outcome (HACAT [2]) | Potency (C33A) | Potency (CAOV3) | Potency (CASKI) | Potency (Es-2) | Potency (HeLa) | Potency (Hek293T) | Potency (OV90) | Potency (PA-1)

Cc1cc(OCCCS(C)(=O)=O)cc(C)c1-c1cccc(COc2ccc(C3=CC(=O)NS3=O)cc2)c1 (configuration not stated)
inactive: max response (CRL-7250) 3.79% | outcome (HaCat [1]) | max response (KB-3-1) 3.57% | max response (NIH3T3) -0.311% | outcome (HACAT [2]) | Potency (C33A) | Potency (CAOV3) | Potency (Es-2) | Potency (Hek293T) | Potency (JEG-3)

CC(C)OC(=O)N1CCC(Oc2ncnc3c2cnn3-c2ccc(S(C)(=O)=O)cc2F)CC1
inactive: outcome (CRL-7250) | outcome (HaCat [1]) | max response (KB-3-1) -25.6% | max response (NIH3T3) -1.21% | outcome (HACAT [2]) | Potency (C33A) | Potency (CAOV3) | Potency (CASKI) | Potency (Es-2) | Potency (HeLa) | Potency (JEG-3) | Potency (OV90) | Potency (PA-1)

CC(C)CCCCC(=O)N[C@@H](CO)C(=O)N[C@@H](CC(C)C)C(=O)[C@@]1(CO)CO1
inactive: max response (CRL-7250) -2.59% | outcome (HaCat [1]) | max response (KB-3-1) -12% | max response (NIH3T3) -2.24% | outcome (HACAT [2]) | Potency (C33A) | Potency (CASKI) | Potency (Es-2) | Potency (HeLa) | Potency (Hek293T) | Potency (JEG-3) | Potency (OV90)

CCNC1(C(N)=O)CN(c2nc(C)nc3c(-c4ccc(Cl)cc4)c(-c4ccccc4Cl)nn23)C1
inactive: max response (CRL-7250) -17.8% | outcome (HaCat [1]) | max response (KB-3-1) -14.3% | max response (NIH3T3) -3.55% | outcome (HACAT [2]) | Potency (C33A) | Potency (CAOV3) | Potency (CASKI) | Potency (Es-2) | Potency (HeLa) | Potency (Hek293T) | Potency (JEG-3) | Potency (PA-1)

C=C(C)[C@@H]1CC[C@]2(C(=O)O)CC[C@]3(C(=O)O)[C@H](CCC4[C@@]5(C)CCC(=O)C(C)(C)C5CC[C@]43C)C12 (some centres not stated)
inactive: max response (CRL-7250) -13.3% | outcome (HaCat [1]) | max response (KB-3-1) 4.42% | max response (NIH3T3) -2.4% | outcome (HACAT [2]) inactive [at 17.4 µM] | Potency (C33A) | Potency (CASKI) | Potency (Es-2) | Potency (HeLa) | Potency (Hek293T) | Potency (JEG-3) | Potency (OV90) | Potency (PA-1)

CC1=C(C(=O)Nc2cc(Cl)ccc2Cl)C(c2ccco2)C2=C(CCCC2=O)N1 (configuration not stated)
inactive: max response (CRL-7250) -1.05% | outcome (HaCat [1]) | max response (KB-3-1) 7.23% | max response (NIH3T3) -25.9% | outcome (HACAT [2]) | Potency (C33A) | Potency (CAOV3) | Potency (CASKI) | Potency (Es-2) | Potency (HeLa) | Potency (Hek293T) | Potency (JEG-3) | Potency (OV90) | Potency (PA-1)

CC(=O)O[C@@H]1CC[C@@]2(C)[C@H](CC[C@@H]3[C@@H]2C[C@H](OC(C)=O)[C@]2(C)[C@@H](C(C)=O)CC[C@@H]32)C1
inactive: max response (CRL-7250) -9.5% | outcome (HaCat [1]) | max response (KB-3-1) -28.9% | max response (NIH3T3) -22.7% | outcome (HACAT [2]) | Potency (C33A) | Potency (CAOV3) | Potency (CASKI) | Potency (Es-2) | Potency (HeLa) | Potency (Hek293T) | Potency (JEG-3) | Potency (OV90) | Potency (PA-1)
